From PubChem BioAssay AID1272365 (Small Molecule Screening Facility, UW Madison, 2020) come the findings set out here.

The structures appear in SMILES notation. Values joined by “and” are separate entries in the source; they are usually repeats but may differ in a detail not shown here. Equal entries are not always repeated. The whole screen tested about 430,000 compounds, of which about 2,600 (0.6%) were called active. This is one part of a sample in which actives are shown more often than they occur. A number with no mark means an inactive call. No stated cut-off is given here; in the data, active means inhibition mostly above about 37% (no sharp cut-off); inactive means mostly below about 20%.

For the assay, the system named is PriA–SSB C-terminal tail interaction (Klebsiella pneumoniae). The assay can be described thus: blocks PriA binding to SSB C-terminal tail, primary screen, biochemical, AlphaScreen (AID 1272365).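 Further: plate controls were negative control peptide for no effect and reference peptide for full effect.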 As to conditions: AlphaScreen SSBct-PriA binding, biotinylated peptide; at 33 µM, active compounds read high. For orientation: In Alpha technology, singlet oxygen from a donor bead excites a nearby acceptor bead.
Usually inhibition stands for the relative decrease from the control value, in per cent. In the case of `CC(=O)Nc1ccc(C=NNC(=O)c2cccc(S(=O)(=O)N3CCOCC3)c2)cc1`, the inhibition is -5.31%.
Next, `c1ccc(-c2ccc(N3CCNCC3)nn2)nc1`: 100% (active).
Next, `CC(C)CS(=O)(=O)C1CN(C(=O)c2ccc3nsnc3c2)C1`: -14%; `CCOc1cc(C=NNC(=O)c2cccc(S(=O)(=O)N3CCOCC3)c2)ccc1OCC(=O)N(C)C`: -12.5%; `CS(=O)(=O)c1ccc(-c2ccc(NS(=O)(=O)c3ccc4c(c3)CCCC4)cc2)nn1`: -11%.
`CN(C)CCCN(C(=O)c1ccc(S(=O)(=O)N2CCCc3ccccc32)cc1)c1nc2ccc(F)cc2s1`: the inhibition is 42% (active).
The same measure for `O=[N+]([O-])c1cc(C(F)(F)F)ccc1NN=C1CCCC1`: 43.5% (active).
Next, `CC(C)Sc1nc(N2CCCC2)c2cnn(CCNC(=O)c3cccs3)c2n1`: -8%.
For `CC1(C)N=C(SCC(=O)Nc2ccc(Br)cc2)C(c2ccccc2)=N1`, the inhibition is -5%.
The same measure for `CCOc1cc(/C=C2/N=C(c3ccc(C(C)(C)C)cc3)OC2=O)cc(Cl)c1OS(C)(=O)=O`: 62.1% (active).
Next, `NS(=O)(=O)c1ccc(CNC(=O)c2ccc(Cl)cc2[N+](=O)[O-])cc1`: -24.6%; `COCCN(Cc1ccncc1)C(=O)c1ccco1`: -8%.
The same measure for `O=C(NCCc1ccccc1)NCCC(O)c1ccccc1` (stereo not drawn): -6%.
In the case of `CCOC(=O)c1ccc(NC(=O)c2cc(=O)[nH]cn2)cc1`, the inhibition was -18%.
As for `COc1ccc2c(c1)C(C)=CC(C)(C)N2C(=O)Nc1ccccc1`, the inhibition was 38.4% (active).
Next, `Cc1c(C(=O)O)cccc1-c1ccc(C=NNc2ccc(Br)cc2)o1`: 0.6%; `N#C/C(=C\N1CCC(C(N)=O)CC1)C(=O)NCCc1ccccc1`: -13%.
Next, `Cc1cc(N2CCC(NC(=O)c3ccc4ncsc4c3)CC2)n[nH]1`: -7%; `Cc1cc(=O)[nH]c(-n2nc(C)c(CCC(=O)Nc3ccc(Cl)cc3)c2C)n1`: -4%; `COC(=O)c1sccc1S(=O)(=O)N1C2CCCC1COC2`: -5%.
Next, `O=C(Nc1cccc(-c2nc3ccccc3s2)c1)c1ccc([N+](=O)[O-])cc1`: -2%; `CC(=O)N1N=C(c2ccncc2)OC1(Cc1ccccc1)Cc1ccccc1`: -8.22%; `COc1ccc(/C=N\N=C2\NC(=O)C(CC(=O)NC(N)=O)S2)c(C(=O)O)c1OC` (stereo not drawn): -10%.
For `O=S(=O)(CCc1ccccc1)N1CCN(c2ccc(-c3ccccc3)nn2)CC1`, the inhibition was -3%.
Next, `CN1C(=O)C(C)(C)COc2ccc(NC(=O)c3ccc(Cl)cc3)cc21`: 18%; `COc1ccc(OC)c(Nc2nc(CC(=O)N3CCN(c4ncccn4)CC3)cs2)c1`: 19% (active).
In the case of `Cc1ccc2cccc(C(=O)N3CC(S(=O)(=O)Cc4ccco4)C3)c2n1`, the inhibition was -1%.
The same measure for `O=C(NCCN1CCOC(c2ccccc2)C1)C1CC1` (stereo not drawn): -7%; for `Fc1cc(Br)ccc1NC(=S)Nc1cccnc1`: -8.39%.
The same measure for `O=C(O)C(NC(=O)c1ccc(Cl)cc1)=C(Cl)Cl`: -6%; for `c1ccc(-c2nnc3c4ccccc4c4ccccc4c3n2)nc1`: 81% (active); for `COc1ccc(S(=O)(=O)NCCn2nc(-c3ccncc3)ccc2=O)cc1F`: -6%.
The same measure for `O=C([C@@H]1CC=CCC1)N1CCN(c2ccc(-n3cncn3)nn2)CC1`: -9%; for `C(#Cc1ccc2noc(-c3ccccc3)c2c1)c1ccccc1`: -6%; for `COCCCNC(=O)C(=O)Nc1ccc(Cl)cn1`: -18%.
As to `Cc1ccc(Nc2nc(-c3ccccn3)cs2)cc1C`, the inhibition is 108% (active).
Next, `COc1cc(NC(=O)CSc2ccc(-c3cccnc3)nn2)cc(OC)c1`: 6.7%.
The same measure for `CC(C)n1cnc2c(NCc3ccccc3)cc(OCC3CCN(C)CC3)cc21`: 53.1% (active).
Next, `CC(=O)c1c(C)n(-c2ccc(C)cc2)c2ccc(O)cc12`: -0.78%.
As for `COc1ccc(CC(=O)NCC(c2ccsc2)N2CCc3ccccc3C2)cc1` (stereo not drawn), the inhibition is -5%.
Next, `CCOc1ccc(C(=O)NCCNC(=O)c2ccc(NC(C)=O)cc2)cc1OCC`: -15%; `O=C(NCCc1ccoc1)C(=O)Nc1ccc(F)cc1F`: 8%.
Next, `O=C(NCC(F)(F)F)C1CCN(c2cc(-n3cncn3)ncn2)CC1`: 4%.
The same measure for `CSc1ccccc1NC(=O)C(=O)NC[C@]1(O)CCc2ccccc2C1`: -6%; for `O=C(c1ccc(N2CCCCC2)nn1)N(Cc1ccccc1)c1ccccn1`: -19%; for `Cc1ccc(Nc2ccc(NCCN)nn2)nc1`: 89% (active).
`CSc1ccccc1C(=O)Nc1nnc(-c2cc(C)nn2C)o1`: the inhibition is 6% and 0%.
The same measure for `COc1ccc(NC(=O)CCSc2ccc(C)cc2)c([N+](=O)[O-])c1`: 62% (active); for `COc1cccc2sc(N(CCCN(C)C)C(=O)c3ccc(F)cc3)nc12`: -18%.
Regarding `CNC(=S)NN=C(C)c1cccc(C(F)(F)F)c1`, the inhibition was -4.78%.
The same measure for `O=[N+]([O-])c1cc(C(F)(F)F)ccc1NCCc1ccncc1`: -11.2%; for `CSc1ccccc1NC(=O)C(=O)NCCC(O)c1ccc2c(c1)OCO2` (stereo not drawn): 13%; for `CCOc1ccc(S(=O)(=O)NCCCn2nc(-c3ccncc3)ccc2=O)cc1`: -20%.
The same measure for `O=C(Nc1nncs1)c1ccccn1`: 98% (active); for `O=C(NCc1ccc2c(c1)OCO2)C(=O)NC[C@H](O)c1cccc2ccccc12`: -1%.
The same measure for `Cc1ccc(C=NNC(=O)c2cccc(S(=O)(=O)Nc3cccc(Cl)c3)c2)o1`: -6.77%; for `COc1ccc(Cn2c(CO)cnc2SCC(=O)Nc2cccc3ccccc23)cc1`: 41% (active).
As for `O=C(COc1ccccc1F)NNC(=O)c1ccc(N2CCCCC2)c([N+](=O)[O-])c1`, the inhibition was 13.6%.
The same measure for `Cc1ccc(CN2CC(C(=O)N3CCN(S(=O)(=O)c4ccccc4)CC3)CC2=O)cc1` (stereo not drawn): -17.9%; for `COc1ccccc1-n1cnc2cc(NS(=O)(=O)c3ccccc3)ccc21`: 73.9% (active); for `O=C(Cc1cc(-c2ccc3c(c2)OCO3)on1)Nc1ccc(OC(F)(F)F)cc1`: 1%.
Next, `CCOC(=O)c1c(C)n(-c2ccc(C)cc2)c2ccc(OCC(O)Cn3ccnc3)cc12` (stereo not drawn): 83% (active) and 46% (active); `O=C(c1ccc(S(=O)(=O)N2CCCCC2)cc1)N(c1cccc(Cl)c1)C1C=CS(=O)(=O)C1` (stereo not drawn): -8%.
The same measure for `c1ccc(-c2nc3ccc4ncccc4c3nc2-c2ccccc2)cc1`: -12%; for `Cc1ccc(NS(=O)(=O)c2ccc(F)cc2)nc1`: -0.76%; for `COc1ccc(CCC(=O)N2CCC(Oc3cc(C)oc(=O)c3)C2)cc1Br` (stereo not drawn): 4%.
Consider `C[C@H](O)CN1CCN(C(=O)c2nc3ccccc3s2)CC1`, for which the inhibition was -1%.
The same measure for `Cn1cccc1CN(Cc1cccs1)C(=O)c1ccccc1S(=O)(=O)C(F)F`: 20%; for `CC(C)NC(=O)c1ccccc1Nc1c([N+](=O)[O-])cc(C(F)(F)F)cc1[N+](=O)[O-]`: 56% (active); for `OCc1cccc2cccnc12`: 41.4%.
The same measure for `CCN(CC)c1ccc(C=NNC(=O)c2c[nH]c3ccccc23)cc1`: 16.7%; for `NCCc1csc2nc(-c3cccc(F)c3)nn12`: 16%.
Next, `CCOC(=O)CNC(=O)CSc1ccc2nnc(-c3cccnc3)n2n1`: 2.63%; `Cc1cc(NC(=O)COC(=O)COc2ccc(Cl)cc2C)c([N+](=O)[O-])cc1C`: 10.3%.
In the case of `COc1ccc(C)cc1NC(=O)Cc1cc(=O)[nH]c(SCc2ccc(F)cc2)n1`, the inhibition was -4%.
As for `Cc1cnc(-c2ccccn2)nc1N`, the inhibition is 151% (active).
The same measure for `O=C(Nc1nc2c(s1)C(=O)NCCC2)c1ccc2noc(-c3ccccc3)c2c1`: -3%; for `Cc1c(S(=O)(=O)CCNC(=O)NCc2cccs2)c2ccccc2n1C`: -1%; for `O=C(NNC(=O)c1ccccc1[N+](=O)[O-])Nc1ccccc1C(F)(F)F`: -2.15%.
Next, `COc1ccc(CCS(=O)(=O)NCC(=O)N2CCOC(c3ccccc3)C2)cc1` (stereo not drawn): 2%; `COc1cccc(NC(=O)c2nn(-c3ccc(OC)cc3OC)c(=O)c3ccccc23)c1`: -7.71%.
The same measure for `Oc1ccc(CN2CCCCCC2)c2cccnc12`: 124% (active); for `Cc1nc(N2CCCC2)nc(C)c1NC(=O)c1cccc(Cl)c1`: -6%; for `CC(C)c1nnc(NC(=O)/C=C/c2cccs2)s1`: -6%.
On to `COc1ccccc1-c1nnc2n1N=C(c1ccc(Br)cc1)CS2`, for which the inhibition was -20%.
As for `COc1ccc(S(=O)(=O)N2CCOCC2)cc1NC(=O)CSc1ncnc2ccccc12`, the inhibition was -9.78%.
`O=C(Cc1ccc(F)cc1)NCCn1nc(C(F)(F)F)c2c1CCCC2`: the inhibition was 10%.
Next, `COC[C@@](C)(O)CNS(=O)(=O)c1ccccc1OC`: -2%.
The same measure for `COc1ccc(OC)c(Nc2nc(CC(=O)N3CCc4ccccc43)cs2)c1`: 12%; for `O=C(Nc1ccccc1-c1ccc(=O)[nH]n1)c1ccncc1`: -12%; for `CN(C)[C@@H](CNC(=O)C(=O)Nc1ccc(F)c(Cl)c1)c1ccco1`: -17%.
The same measure for `Clc1ccc(CN2CCCCCC2)cc1Cl`: -4.06%; for `COc1cn2c(cc1=O)C(=O)N(CCNC(=O)C1(c3ccc(Cl)cc3)CCCC1)CC2`: -13% and -15%.
